Test results: PubChem BioAssay (EPA / NIEHS)
Activity calls are given as the source filed them. How the source made its calls: active means hit-call score of the fitted dose curve at least 0.9, where 1 is the maximum; inactive means score below 0.9.

Test: BSK_4H_Eotaxin3: BioMAP Diversity Plus: 4H Assay for Eotaxin 3 Biomarker Activity (AID 2283000)
Details: primary human endothelial cells (HUVEC); actives raise or lower the signal
Protocol: BSK_4H is a cell-based, multiplexed-readout assay that uses umbilical vein endothelium, a human vascular primary cell, with measurements taken at 24 hours after chemical dosing in a 96-well plate.BSK_4H_Eotaxin3 is an assay component measured in the BSK_4H assay. It measures Eotaxin-3 antibody related to regulation of gene expression using ELISA technology.Data from the assay component BSK_4H_Eotaxin3 was analyzed into 1 assay endpoint. This assay endpoint, BSK_4H_Eotaxin3, was analyzed with bidirectional fitting relative to DMSO as the negative control and baseline of activity. Using a type of binding reporter, gain or loss-of-signal activity can be used to understand changes in the signaling as they relate to the gene CCL26. Furthermore, this assay endpoint can be referred to as a primary readout, because this assay has produced multiple assay endpoints where this one serves a signaling function. To generalize the intended target to other relatable targets, this assay endpoint is annotated to the cytokine intended target family, where the subfamily is chemotactic factor.
The levels of cell surface (or secreted, indicated by the prefix "s") biomarker endpoints were measured by ELISA. Overt cytotoxicity to cells in confluent adherent cultures (all systems other than the BT system) was assessed by measuring total protein levels using sulforhodamine B (SRB) staining in parallel cultures at the time of biomarker measurements, indicated as SRB endpoints. For proliferation assays for adherent cell types, individual cell types are cultured at sub-confluence and relative cell numbers quantified by SRB staining at time points optimized for each system (48 h: 3C and CASM3C systems; 72 h: BT and HDF3CGF systems; 96 h: SAg system). SRB was performed by staining cells with 0.1% SRB after fixation with 10% TCA and reading wells at 560 nm.Viability and proliferation of PBMC (T cells) was quantified by Alamar Blue reduction for the SAg and BT systems. For PBMC viability (referred to as PBMC Cytotoxicity within the assay endpoint names), cells were plated (75,000/well in a 96-well plate) and then chemical samples added for 1 h before addition of activators, SEB and TSST-1 (20 ng/mL final concentration each). Cells were incubated for 90 h. Then, Alamar Blue (20 uL/well) (Invitrogen, Cat DAL1100) was added for 6 h, and the plates were read with a fluorescence microplate reader at 546/580 nm (excitation/emission). For PBMC proliferation, cells were plated and activated as above but incubated for only 16 h prior to addition of Alamar Blue. Plates were read after 6 h.

Row | SMILES | outcome | AC50
1 | O=Cc1ccco1 | inactive | 
2 | O=C1CCCO1 | inactive | 
3 | CC(O)CCO (stereo not given) | inactive | 
4 | c1ccc(N=Nc2ccccc2)cc1 | inactive | 
5 | CN(C)[C@@H]1C(=O)C(C(N)=O)=C(O)[C@@]2(O)C(=O)C3=C(O)c4c(O)cccc4[C@@](C)(O)[C@H]3C[C@@H]12 | inactive | 
6 | C1=Cc2cccc3cccc1c23 | inactive | 
7 | Clc1ccccc1Cl | inactive | 
8 | CCCCCOC(=O)c1ccccc1C(=O)OCCCCC |  | 20 µM (active)
9 | ClC1=C(Cl)[C@]2(Cl)[C@H]3[C@H]([C@@H]4C=C[C@H]3C4)[C@@]1(Cl)C2(Cl)Cl |  | 34.1 µM (active)
10 | C[N+](C)(C)CC1CO1 (stereo not given) | inactive | 
11 | Nc1ccc(Cl)cc1N |  | 2.15 µM (active)
12 | c1ccc(NNc2ccccc2)cc1 | inactive | 
13 | N#CC(Br)Br | inactive | 
14 | Cc1cccc(N)c1N | inactive | 
15 | O=[N+]([O-])C(Br)(CO)CO |  | 27.7 µM (active)
16 | CN(C)c1ccccc1 | inactive | 
17 | O=P(OCCCl)(OCCCl)OCCCl | inactive | 
18 | CCC(C)c1ccc(O)cc1 (stereo not given) | inactive | 
19 | CCCSC(=O)N(CCC)CCC | inactive | 
20 | O=C(N[C@H](c1ccccc1)[C@@H]1CN2CCC1CC2)c1c(Cl)ccc(C(F)(F)F)c1Cl | inactive | 

Row | SMILES | outcome | AC50
21 | CC(C)(C)OOC(=O)c1ccccc1 | inactive | 
22 | Nc1ccc(Oc2ccc(N)cc2)cc1 | inactive | 
23 | c1ccc(C2CO2)cc1 (stereo not given) | inactive | 
24 | Nc1ccc(N=Nc2ccccc2)cc1 | inactive | 
25 | Cc1cc(N=Nc2ccccc2C)ccc1N |  | 14.2 µM (active)
26 | O=C(Nc1ccccc1)c1ccccc1I | inactive | 
27 | CN(C)C(=O)Nc1ccc(Cl)cc1 | inactive | 
28 | O=C(O)C1C2CCC(O2)C1C(=O)O (stereo not given) | inactive | 
29 | CC(C)(O)c1cnn2c(-c3ccc(F)c(-c4c(F)cccc4C#N)c3)cnc2n1 |  | 33.6 µM (active)
30 | CC(C)(C)OOC(C)(C)CCC(C)(C)OOC(C)(C)C | inactive | 
31 | CCCCCCCCCCCCCN1CC(C)OC(C)C1 (stereo not given) | inactive | 
32 | CC(C)(C)C(O)(CCc1ccc(Cl)cc1)Cn1cncn1 (stereo not given) | inactive | 
33 | Nc1ccc([N+](=O)[O-])cc1 | inactive | 
34 | c1ccc2c(c1)oc1ccccc12 | inactive | 
35 | C=CCc1ccc2c(c1)OCO2 | inactive | 
36 | Cc1ccc([N+](=O)[O-])cc1 | inactive | 
37 | CCN(CC)CCO | inactive | 
38 | CCCCC(CC)COC(=O)c1ccc(C(=O)OCC(CC)CCCC)c(C(=O)OCC(CC)CCCC)c1 (stereo not given) | inactive | 
39 | Oc1ccc2ccc3cccc4ccc1c2c34 |  | 28.6 µM (active)
40 | COC(=O)Nc1nc2ccccc2[nH]1 |  | 20 µM (active)
